# According to PubChem BioAssay AID1159580 (chemical genetic matrix, 2015):
# Where “and” joins values, the source holds several entries; their conditions need not be identical. Equal values may be shown once. In all, about 5,500 compounds went through this assay and about 2,000 (36%) were called active. About 18% were inconclusive and are not listed. The list shows a part of the results. Unmarked numbers belong to inactive results. No stated cut-off is given here; in the data, active means normalized growth mostly below about 0.91 (no sharp cut-off); inconclusive means no clear call, values can overlap the other calls; inactive means mostly above about 0.92.
# Assay: chemical genetic growth profiling, strain panel (AID 1159580);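 further: tested at 20 µM; growth read once vehicle control cultures reached saturation at 30 °C; 1 = growth at the plate median or of vehicle wells; lower values mean less growth of the strain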
# Conditions: S. cerevisiae deletion strains, growth OD
smiles,measurement,setting,value
C=CCc1cc(OC)c2c(c1OC)OCO2,normalized growth,"locus YAL013W, strain DEP1, hits give low values",0.971
same,normalized growth,"locus YAL021C, strain ccr4, hits give low values",1
same,normalized growth,"locus YAL026C, strain drs2, hits give low values",0.955
same,normalized growth,"locus YAL030W, strain snc1, hits give low values",0.95
same,normalized growth,"locus YBL061C, strain skt5, hits give low values",0.926
same,normalized growth,"locus YBR009C, strain hhf1, hits give low values",0.938
same,normalized growth,"locus YBR021W, strain FUR4, hits give low values",0.934
same,normalized growth,"locus YBR023C, strain chs3, hits give low values",0.902 (active)
same,normalized growth,"locus YBR171W, strain sec66, hits give low values",0.874 (active)
same,normalized growth,"locus YBR229C, strain ROT2, hits give low values",0.996
same,normalized growth,"locus YBR231C, strain swc5, hits give low values",0.982
same,normalized growth,"locus YBR279W, strain paf1, hits give low values",0.966
same,normalized growth,"locus YCL011C, strain gbp2, hits give low values",0.937
same,normalized growth,"locus YCL016C, strain dcc1, hits give low values",0.937
same,normalized growth,"locus YCL029C, strain bik1, hits give low values",0.945
same,normalized growth,"locus YCL061C, strain MRC1, hits give low values",0.944
same,normalized growth,"locus YCL069W, strain vba3, hits give low values",0.969
same,normalized growth,"locus YCR088W, strain abp1, hits give low values",0.954
same,normalized growth,"locus YDL005C, strain med2, hits give low values",0.992
same,normalized growth,"locus YDL035C, strain GPR1, hits give low values",0.968
same,normalized growth,"locus YDL040C, strain nat1, hits give low values",0.924 (active)
same,normalized growth,"locus YDL074C, strain BRE1, hits give low values",0.91
same,normalized growth,"locus YDL101C, strain DUN1, hits give low values",0.995
same,normalized growth,"locus YDL134C, strain PPH21, hits give low values",0.982
same,normalized growth,"locus YDL185W, strain tfp1, hits give low values",0.968
same,normalized growth,"locus YDL192W, strain arf1, hits give low values",0.956
same,normalized growth,"locus YDR001C, strain nth1, hits give low values",0.93
same,normalized growth,"locus YDR069C, strain doa4, hits give low values",1.06
same,normalized growth,"locus YDR101C, strain arx1, hits give low values",0.908 (active)
same,normalized growth,"locus YDR137W, strain rgp1, hits give low values",0.955
same,normalized growth,"locus YDR150W, strain NUM1, hits give low values",0.979
same,normalized growth,"locus YDR159W, strain sac3, hits give low values",0.797 (active)
same,normalized growth,"locus YDR162C, strain NBP2, hits give low values",0.951
same,normalized growth,"locus YDR195W, strain ref2",1.22 [resistant] (active)
same,normalized growth,"locus YDR297W, strain sur2, hits give low values",0.94
same,normalized growth,"locus YDR318W, strain mcm21, hits give low values",0.947
same,normalized growth,"locus YDR334W, strain swr1, hits give low values",1.02
same,normalized growth,"locus YDR335W, strain msn5, hits give low values",0.982
same,normalized growth,"locus YDR388W, hits give low values",0.947
same,normalized growth,"locus YDR392W, strain spt3, hits give low values",0.378 (active)
same,normalized growth,"locus YDR502C, strain sam2, hits give low values",0.929
same,normalized growth,"locus YEL003W, strain gim4, hits give low values",0.955
same,normalized growth,"locus YEL037C, strain rad23, hits give low values",0.987
same,normalized growth,"locus YEL061C, strain CIN8 (second series), hits give low values",0.946
same,normalized growth,"locus YEL061C, strain CIN8, hits give low values",0.966
same,normalized growth,"locus YER015W, strain faa2, hits give low values",0.955
same,normalized growth,"locus YER016W, strain bim1, hits give low values",0.938
same,normalized growth,"locus YER110C, hits give low values",0.929
same,normalized growth,"locus YER111C, strain swi4, hits give low values",0.898 (active)
same,normalized growth,"locus YER155C, strain BEM2 (second series), hits give low values",0.462 (active)
same,normalized growth,"locus YER155C, strain BEM2, hits give low values",0.96
same,normalized growth,"locus YER167W, strain BCK2, hits give low values",0.938
same,normalized growth,"locus YFR010W, strain ubp6, hits give low values",1.06
same,normalized growth,"locus YGL078C, strain dbp3, hits give low values",0.959
same,normalized growth,"locus YGL086W, strain mad1, hits give low values",0.962
same,normalized growth,"locus YGL167C, strain pmr1, hits give low values",0.908 (active)
same,normalized growth,"locus YGL173C, strain kem1, hits give low values",0.909
same,normalized growth,"locus YGL227W, strain vid30, hits give low values",0.882 (active)
same,normalized growth,"locus YGL240W, strain doc1, hits give low values",0.839 (active)
same,normalized growth,"locus YGL248W, strain PDE1, hits give low values",0.983
same,normalized growth,"locus YGL253W, strain hxk2, hits give low values",0.945
same,normalized growth,"locus YGR078C, strain PAC10, hits give low values",0.903
same,normalized growth,"locus YGR135W, strain pre9, hits give low values",0.948
same,normalized growth,"locus YGR229C, strain SMI1, hits give low values",0.932
same,normalized growth,"locus YGR252W, strain gcn5, hits give low values",0.969
same,normalized growth,"locus YHR013C, strain ard1, hits give low values",1.32 [resistant] (active)
same,normalized growth,"locus YHR027C, strain rpn1, hits give low values",0.947
same,normalized growth,"locus YHR030C, strain SLT2, hits give low values",0.963 and 0.999
same,normalized growth,"locus YHR079C, strain IRE1 (second series), hits give low values",0.932
same,normalized growth,"locus YHR079C, strain IRE1, hits give low values",0.995
same,normalized growth,"locus YHR094C, strain hxt1, hits give low values",0.935
same,normalized growth,"locus YHR129C, strain ARP1, hits give low values",0.955
same,normalized growth,"locus YHR142W, strain chs7, hits give low values",0.723 (active)
same,normalized growth,"locus YHR200W, strain rpn10, hits give low values",0.969
same,normalized growth,"locus YIL066C, strain RNR3, hits give low values",0.979
same,normalized growth,"locus YIL073C, strain SPO22, hits give low values",1.07
same,normalized growth,"locus YIL125W, strain kgd1, hits give low values",0.934
same,normalized growth,"locus YIR030C, strain dcg1, hits give low values",0.933
same,normalized growth,"locus YJL092W, strain hpr5, hits give low values",0.922
same,normalized growth,"locus YJL095W, strain BCK1 (second series), hits give low values",0.879 (active)
same,normalized growth,"locus YJL095W, strain BCK1, hits give low values",0.868 and 0.994
same,normalized growth,"locus YJL115W, strain asf1, hits give low values",0.978
same,normalized growth,"locus YJL129C, strain trk1, hits give low values",0.942
same,normalized growth,"locus YJL134W, strain LCB3, hits give low values",0.973
same,normalized growth,"locus YJL154C, strain vps35, hits give low values",0.989
same,normalized growth,"locus YJL164C, strain tpk1, hits give low values",0.939
same,normalized growth,"locus YJL166W, strain qcr8, hits give low values",0.934
same,normalized growth,"locus YJL168C, strain set2, hits give low values",0.94
same,normalized growth,"locus YJL187C, strain SWE1 (second series), hits give low values",0.985
same,normalized growth,"locus YJL187C, strain SWE1, hits give low values",0.945
same,normalized growth,"locus YJR043C, strain POL32, hits give low values",1.05
same,normalized growth,"locus YJR066W, strain TOR1, hits give low values",0.95
